These results are taken from the supplement of paper PMC12582362.

Structures can show the parent of a compound that is named as a salt. Among all 1,500 compounds or so, about 30 (2%) showed activity.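 Rule for the calls: active = robust z-score below -2; a few such results were not called.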 The full list was thinned out, with actives kept by preference.

The experiment has as its system optoTopBP1 Flp-In 293 T-REx (HEK293) cells. Kind of experiment: light-induced TopBP1 condensate (nuclear foci) count, plate-normalised robust z-score vs non-control wells; higher = more TopBP1 condensates (negative = condensation inhibitor), active = hit call of the paper. The conditions noted are these: 10 µM; incubation time 2 h.
Consider `CC(C)Nc1cccnc1N1CCN(C(=O)c2cc3cc(NS(C)(=O)=O)ccc3[nH]2)CC1` [Delavirdine], for which the “light-induced TopBP1 condensate (z-score)” value is 0.915 (inactive). To `COc1c(O[C@@H]2O[C@H](CO)[C@@H](O)[C@H](O)[C@H]2O)cc2c(c1OC)-c1ccc(SC)c(=O)cc1[C@@H](NC(C)=O)CC2` [Thiocolchicoside] belongs -0.423 (inactive).

Turning to `CCCCC1=NC2(CCCC2)C(=O)N1Cc1ccc(-c2ccccc2-c2nnn[nH]2)cc1` [Irbesartan], the “light-induced TopBP1 condensate (z-score)” value was -0.971 (inactive).

`O=c1[nH]cnc2c1ncn2[C@@H]1O[C@H](CO)[C@@H](O)[C@H]1O` [Inosine]: the “light-induced TopBP1 condensate (z-score)” value is -0.394 (inactive).

Take `CC(=O)OC(C)OC(=O)C(C)c1ccc(-c2ccccc2)c(F)c1` (stereo not drawn) [Flurbiprofen axetil]: the “light-induced TopBP1 condensate (z-score)” value is -0.559 (inactive).

For the compound `O=C(Cn1c(=O)sc2ccc(Cl)cc21)N1CCN(CCO)CC1` [Tiaramide Hydrochloride], the “light-induced TopBP1 condensate (z-score)” value was 0.609 (inactive). On to `COc1cc(N)cn[n+]1-c1ccccc1` [Amezinium metilsulfate], for which the “light-induced TopBP1 condensate (z-score)” value is 0.428 (inactive). Regarding `O=C(CCCCC(=O)Nc1c(I)cc(I)c(C(=O)O)c1I)Nc1c(I)cc(I)c(C(=O)O)c1I` [Iodipamide], the “light-induced TopBP1 condensate (z-score)” value is -0.465 (inactive). In the case of `COCCCOc1ccnc(C[S+]([O-])c2nc3ccccc3[nH]2)c1C` (stereo not drawn) [Rabeprazole Sodium salt], the “light-induced TopBP1 condensate (z-score)” value was -0.658 (inactive).

Regarding `CC(C)(C)NC[C@H](O)COc1ccccc1C1CCCC1` [Penbutolol sulfate], the “light-induced TopBP1 condensate (z-score)” value was -0.793 (inactive).

For `C[C@H]1[C@H](OC(=O)CCC(=O)O)O[C@@H]2O[C@@]3(C)CC[C@H]4[C@H](C)CC[C@@H]1[C@@]24OO3` [Artesunate], the “light-induced TopBP1 condensate (z-score)” value was -0.0235 (inactive).

`CC(C)(CO)C(O)C(=O)NCCCO` (stereo not given) [Panthenol (D)]: the “light-induced TopBP1 condensate (z-score)” value is 0.585 (inactive). To `N=C(NCCCCCCNC(=N)NC(=N)Nc1ccc(Cl)cc1)NC(=N)Nc1ccc(Cl)cc1` [Chlorhexidine] belongs 0.68 (inactive). Turning to `Cc1cccc(C)c1OCC(=O)N[C@@H](Cc1ccccc1)[C@@H](O)C[C@H](Cc1ccccc1)NC(=O)[C@H](C(C)C)N1CCCNC1=O` [Lopinavir], the “light-induced TopBP1 condensate (z-score)” value is 0.599 (inactive). Consider `O=C(NCCO[N+](=O)[O-])c1cccnc1` [Nicorandil], for which the “light-induced TopBP1 condensate (z-score)” value is 0.468 (inactive).

Regarding `Nc1ccn([C@H]2CC[C@@H](CO)O2)c(=O)n1` [Zalcitabine], the “light-induced TopBP1 condensate (z-score)” value was 0.161 (inactive). For `CC(C(=O)O)c1ccc(C(=O)c2cccs2)cc1` (stereo not drawn) [Suprofen] the value was -0.434 (inactive); for `C=C1c2c(Cl)ccc(O)c2C(=O)C2=C(O)[C@]3(O)C(=O)C(C(N)=O)=C(O)[C@@H](N(C)C)[C@@H]3[C@@H](O)[C@H]12.O=C(O)c1cc(S(=O)(=O)O)ccc1O` [Meclocycline sulfosalicylate], 0.506 (inactive); for `N[C@@H](CCC(=O)N[C@@H](CS)C(=O)NCC(=O)O)C(=O)O` [Glutathione], 1.35 (inactive). As to `C[C@@H](O)[C@H]1C(=O)N2C(C(=O)O)=C(S[C@@H]3CN[C@H](CNS(N)(=O)=O)C3)[C@H](C)[C@H]12` [Doripenem monohydrate], the “light-induced TopBP1 condensate (z-score)” value was 1.08 (inactive). With `CN[C@@H]1[C@H](O[C@H]2[C@H](O[C@H]3[C@H](O)[C@@H](O)[C@H](N=C(N)N)[C@@H](O)[C@@H]3N=C(N)N)O[C@@H](C)[C@]2(O)C=O)O[C@@H](CO)[C@H](O)[C@H]1O` [Streptomycin sulfate], the “light-induced TopBP1 condensate (z-score)” value is -0.213 (inactive).

Regarding `CC(C)(C)C(=O)OCOC(=O)[C@@H]1N2C(=O)[C@@H](/N=C/N3CCCCCC3)[C@H]2SC1(C)C` [Pivmecillinam hydrochloride], the “light-induced TopBP1 condensate (z-score)” value is 0.64 (inactive).

For `CC[C@@H]([C@H](C)O)n1ncn(-c2ccc(N3CCN(c4ccc(OC[C@@H]5CO[C@@](Cn6cncn6)(c6ccc(F)cc6F)C5)cc4)CC3)cc2)c1=O` [Posaconazole], the “light-induced TopBP1 condensate (z-score)” value was -2.52 (active). With `C[C@H](O)[C@H](O)[C@H]1CNc2[nH]c(N)nc(=O)c2N1` [Sapropterin dihydrochloride], the “light-induced TopBP1 condensate (z-score)” value is 0.574 (inactive). For the compound `CN(c1nccc(=O)[nH]1)C1CCN(c2nc3ccccc3n2Cc2ccc(F)cc2)CC1` [Mizolastine], the “light-induced TopBP1 condensate (z-score)” value is -0.786 (inactive). With `CCc1c2c(nc3ccc(OC(=O)N4CCC(N5CCCCC5)CC4)cc13)-c1cc3c(c(=O)n1C2)COC(=O)[C@]3(O)CC` [Irinotecan hydrochloride trihydrate], the “light-induced TopBP1 condensate (z-score)” value is 1.07 (inactive). Consider `CC[C@]12CCCN3CCc4c(n(c5ccccc45)[C@@](O)(C(=O)OC)C1)[C@@H]32` [Vincamine], for which the “light-induced TopBP1 condensate (z-score)” value is -0.735 (inactive). For `CCc1oc2ccccc2c1C(=O)c1ccc(O)cc1` [Benzarone], the “light-induced TopBP1 condensate (z-score)” value was 1.57 (inactive).

Regarding `C[C@H]1[C@@H](O)O[C@@H]2O[C@@]3(C)CC[C@H]4[C@H](C)CC[C@@H]1[C@@]24OO3` [Artenimol], the “light-induced TopBP1 condensate (z-score)” value was 0.222 (inactive). With `CC/C=C(\C(=O)N[C@@H]1C(=O)N2C(C(=O)OCOC(=O)C(C)(C)C)=C(COC(N)=O)CS[C@H]12)c1csc(N)n1` [Cefcapene pivoxil hydrochloride], the “light-induced TopBP1 condensate (z-score)” value is -0.782 (inactive). `OC(CNCC(O)C1CCc2cc(F)ccc2O1)C1CCc2cc(F)ccc2O1` (stereo not given) [Nebivolol hydrochloride]: the “light-induced TopBP1 condensate (z-score)” value is -0.227 (inactive). For the compound `Cc1onc(-c2ccccc2)c1-c1ccc(S(N)(=O)=O)cc1` [Valdecoxib], the “light-induced TopBP1 condensate (z-score)” value was -1.03 (inactive). `CN[C@@H]1[C@@H](O)[C@@H](O[C@@H]2[C@@H](O)[C@H](O[C@H]3OC(CN)=CC[C@H]3N)[C@@H](N)C[C@H]2N)OC[C@]1(C)O` [Sisomicin sulfate]: the “light-induced TopBP1 condensate (z-score)” value was 0.652 (inactive).

With `CC(C)(CO)[C@@H](O)C(=O)NCCCC(=O)O` [Hopantenate calcium], the “light-induced TopBP1 condensate (z-score)” value was 0.00401 (inactive). Consider `O=c1oc2cc(O)ccc2s1` [Tioxolone], for which the “light-induced TopBP1 condensate (z-score)” value is 0.00597 (inactive).

On to `CN1CCC(OC(c2ccccc2)c2ccccc2)CC1` [Diphenylpyraline hydrochloride], for which the “light-induced TopBP1 condensate (z-score)” value is -0.243 (inactive).

For `COc1cc(NC(C)CCCN)c2ncccc2c1` (stereo not drawn) [Primaquine diphosphate], the “light-induced TopBP1 condensate (z-score)” value is -1.07 (inactive). Consider `COC(=O)Nc1nc2cc(C(=O)c3ccccc3)ccc2[nH]1` [Mebendazole], for which the “light-induced TopBP1 condensate (z-score)” value is -1.07 (inactive). `CCOC(=O)c1c(N)sc2c1CCN(Cc1ccccc1)C2` [Tinoridine hydrochloride]: the “light-induced TopBP1 condensate (z-score)” value was 0.308 (inactive). On to `O=C(Cn1cnnn1)N[C@@H]1C(=O)N2C(C(=O)O)=C(CSc3nncs3)CS[C@H]12` [Ceftezole], for which the “light-induced TopBP1 condensate (z-score)” value is -0.707 (inactive).
